The results in this text go back to PubChem BioAssay AID1159580 (chemical genetic matrix, 2015).

The campaign covered roughly 5,500 compounds. About 2,000 (36%) were called active. Not shown: some 18% with an inconclusive outcome. Some of the results follow. A number with no mark means an inactive call. No stated cut-off is given here; in the data, active means normalized growth mostly below about 0.91 (no sharp cut-off); inconclusive means no clear call, values can overlap the other calls; inactive means mostly above about 0.92.

This test can be described thus: chemical genetic growth profiling, strain panel (AID 1159580).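 Further: tested at 20 µM; growth read once vehicle control cultures reached saturation at 30 °C; 1 = growth at the plate median or of vehicle wells; lower values mean less growth of the strain.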 The conditions noted are these: S. cerevisiae deletion strains, growth OD.
Where [1] appears, read: locus YAL040C, strain CLN3, hits give low values.
Setting [2] is: locus YCL061C, strain MRC1 (second series), hits give low values.
Where [3] appears, read: locus YDR363W, strain ESC2, hits give low values.
Setting [4] is: locus YER002W, strain NOP16, hits give low values.
Where [5] appears, read: locus YJR075W, strain HOC1, hits give low values.
The mark [6] stands for this setting: locus YMR307W, strain GAS1, hits give low values.
The mark [7] stands for this setting: locus YNL128W, strain TEP1, hits give low values.
Where [8] appears, read: locus YNL175C, strain NOP13, hits give low values.
[9] abbreviates: locus YNL197C, strain WHI3, hits give low values.
[10] abbreviates: locus YNL224C, strain SQS1, hits give low values.
Where [11] appears, read: locus YNL322C, strain KRE1, hits give low values.
Setting [12] is: locus YOR083W, strain WHI5 (second series), hits give low values.
Where [13] appears, read: locus YMR263W, strain SAP30, hits give low values.
The mark [14] stands for this setting: locus YNL153C, strain GIM3, hits give low values.
[15] abbreviates: locus YPL055C, strain LGE1, hits give low values.
Setting [16] is: locus YPL241C, strain CIN2, hits give low values.
Where [17] appears, read: locus YAL013W, strain DEP1, hits give low values.
Setting [18] is: locus YGR078C, strain PAC10, hits give low values.
Setting [19] is: locus YGR229C, strain SMI1, hits give low values.
Setting [20] is: locus YDR150W, strain NUM1, hits give low values.

With `OC[C@H]1O[C@@H](n2cnc3c(Nc4ccccc4)ncnc32)C(O)[C@H]1O` (stereo not given in full), the normalized growth was 0.966 under setting [1]; 0.999 under setting [2]; 0.908 under setting [3]; 0.977 under setting [4]; 1.01 under setting [5]; 1.02 under setting [6]. The normalized growth is 0.987 under setting [7]; 0.98 under setting [8]; 0.963 under setting [9]; 0.979 under setting [10]; 1.02 under setting [11]; 0.96 under setting [12].

Turning to `Oc1ccc(C2CNCCc3c2cc(O)c(O)c3Cl)cc1` (stereo not given), the normalized growth under setting [1] was 0.987; the normalized growth under setting [2] is 0.986; the normalized growth under setting [3] is 1.03; the normalized growth under setting [4] was 0.997; the normalized growth under setting [13] was 0.994; the normalized growth under setting [6] was 1.02. Further, the normalized growth under setting [7] was 0.984; the normalized growth under setting [14] is 0.935; the normalized growth under setting [8] was 1; the normalized growth under setting [9] is 0.977; the normalized growth under setting [10] was 1.06; the normalized growth under setting [11] is 1.02. For the same compound, the normalized growth was 0.965 under setting [12], 0.989 under setting [15] and 0.981 under setting [16].

For `C=CCN1CCc2cc(O)c(O)cc2C(c2ccccc2)C1` (stereo not given), the normalized growth was 0.95 under setting [17]; 1.06 under setting [1]; 0.979 under setting [2]; 0.994 under setting [3]; 1.02 under setting [4]; 1.01 under setting [18]. Moreover, the normalized growth was 0.917 under setting [19]; 1 under setting [13]; 1 under setting [6]; 1.02 under setting [7]; 1.01 under setting [14]; 1.02 under setting [8]. Further, the normalized growth was 1.02 under setting [9], 1 under setting [10], 0.966 under setting [11] and 1.02 under setting [12].

Turning to `Oc1cc2c(c(Cl)c1O)CCNCC2c1ccccc1` (stereo not given), the normalized growth is 0.985 under setting [1]; 0.985 under setting [2]; 0.925 (active) under setting [20]; 0.977 under setting [3]; 0.978 under setting [4]; 0.995 under setting [18]. Moreover, the normalized growth reads like this: under setting [5], 0.875 (active); under setting [13], 1.01; under setting [6], 0.988; under setting [14], 0.967; under setting [8], 1.02; under setting [9], 1.01. Moreover, the normalized growth reads like this: under setting [10], 1.04; under setting [11], 0.981; under setting [12], 1.01; under setting [15], 0.57 (active); under setting [16], 0.981.

Turning to `C=CCN1CCc2c(cc(O)c(O)c2Cl)C(c2ccccc2)C1` (stereo not given), the normalized growth is, setting by setting: under setting [17], 0.917; under setting [1], 0.992; under setting [2], 0.934 (active); under setting [20], 0.907 (active); under setting [3], 0.891; under setting [4], 0.996. Moreover, the normalized growth by setting is: under setting [13], 0.995; under setting [6], 0.993; under setting [14], 0.911; under setting [8], 0.981; under setting [9], 0.904; under setting [10], 1.04. In addition, the normalized growth runs as follows: under setting [11], 0.754 (active); under setting [12], 0.958.

As for `CN1CCc2c(cc(O)c(O)c2Cl)C(c2cccc(Cl)c2)C1` (stereo not given), the normalized growth under setting [1] was 1.07; the normalized growth under setting [2] was 0.945; the normalized growth under setting [3] was 0.962; the normalized growth under setting [4] was 1.01; the normalized growth under setting [5] is 0.837 (active); the normalized growth under setting [6] is 0.993. In addition, the normalized growth was 1 under setting [8]; 0.991 under setting [9]; 1.01 under setting [10]; 0.917 under setting [11]; 0.982 under setting [12]; 0.466 (active) under setting [15]. For the same compound, the normalized growth under setting [16] was 0.927 (active).

As for `Cc1cccc(C2CN(C)CCc3c2cc(O)c(O)c3Cl)c1` (stereo not given), the normalized growth is 1.01 under setting [1]; 0.988 under setting [2]; 1 under setting [3]; 1.01 under setting [4]; 1.01 under setting [6]; 1.01 under setting [8]. Also, the normalized growth by setting is: under setting [9], 1.01; under setting [10], 1.01; under setting [11], 0.973; under setting [12], 1.01; under setting [16], 0.996.

With `C=CCN1CCc2c(cc(O)c(O)c2Br)[C@@H](c2ccccc2)C1`, the normalized growth reads like this: under setting [1], 1.03; under setting [3], 0.8 (active); under setting [4], 1; under setting [14], 0.945; under setting [8], 1.04; under setting [9], 0.98. In addition, the normalized growth runs as follows: under setting [10], 1.02; under setting [12], 0.987; under setting [16], 0.122 (active).

`CN1CCc2cc(Cl)c(O)cc2[C@@H](c2ccccc2)C1`: the normalized growth under setting [1] is 1.01; the normalized growth under setting [2] is 1; the normalized growth under setting [3] was 1.01; the normalized growth under setting [4] was 1.04; the normalized growth under setting [19] is 1.03; the normalized growth under setting [6] is 0.993. Further, the normalized growth is 1.02 under setting [14]; 1.01 under setting [8]; 0.995 under setting [9]; 1.01 under setting [10]; 1.03 under setting [12]; 0.995 under setting [15].

On to `CN1CCc2cc(O)c(O)cc2C(c2ccccc2)C1` (stereo not given), for which the normalized growth under setting [17] was 1.02; the normalized growth under setting [1] was 1; the normalized growth under setting [2] was 0.997; the normalized growth under setting [3] was 1.02; the normalized growth under setting [4] is 1; the normalized growth under setting [13] was 1. The normalized growth by setting is: under setting [6], 0.998; under setting [7], 1; under setting [14], 1.01; under setting [8], 1.01; under setting [9], 1.01; under setting [10], 1. The normalized growth by setting is: under setting [11], 1; under setting [12], 1.01; under setting [16], 1.

For `O=C(CC[N+](=O)[O-])OC[C@H]1O[C@@H](O)[C@H](OC(=O)CC[N+](=O)[O-])[C@@H](OC(=O)CC[N+](=O)[O-])[C@@H]1OC(=O)CC[N+](=O)[O-]`, the normalized growth reads like this: (locus YBR021W, strain FUR4, hits give low values) 1.04; (locus YBR229C, strain ROT2, hits give low values) 1.02; (locus YCL029C, strain bik1, hits give low values) 1.01; (locus YDL035C, strain GPR1, hits give low values) 1.08; (locus YDL074C, strain BRE1, hits give low values) 1.18; (locus YDL101C, strain DUN1, hits give low values) 1.02. The normalized growth is, setting by setting: (locus YDL185W, strain tfp1, hits give low values) 1.01; (locus YDL192W, strain arf1, hits give low values) 1.03; (locus YDR101C, strain arx1, hits give low values) 1.01; under setting [20], 1.03; (locus YDR162C, strain NBP2, hits give low values) 1.05; (locus YDR318W, strain mcm21, hits give low values) 1.03. For the same compound, the normalized growth (locus YDR388W, hits give low values) is 0.999; the normalized growth (locus YDR502C, strain sam2, hits give low values) was 1.02; the normalized growth (locus YEL061C, strain CIN8, hits give low values) is 1.03; the normalized growth (locus YER110C, hits give low values) is 0.998; the normalized growth (locus YER155C, strain BEM2, hits give low values) is 1.01; the normalized growth (locus YER167W, strain BCK2, hits give low values) was 1.02. Moreover, the normalized growth reads like this: (locus YGL078C, strain dbp3, hits give low values) 1; (locus YGL086W, strain mad1, hits give low values) 1.01; (locus YGL248W, strain PDE1, hits give low values) 1.05; (locus YGR135W, strain pre9, hits give low values) 1.01; (locus YGR252W, strain gcn5, hits give low values) 1.04; (locus YHR030C, strain SLT2, hits give low values) 1.02. The normalized growth was 0.998 (locus YHR079C, strain IRE1 (second series), hits give low values); 1.01 (locus YHR094C, strain hxt1, hits give low values); 1.04 (locus YHR129C, strain ARP1, hits give low values); 1.02 (locus YHR200W, strain rpn10, hits give low values); 1.04 (locus YIL066C, strain RNR3, hits give low values); 1.13 (locus YIL073C, strain SPO22, hits give low values). The normalized growth by setting is: (locus YIL125W, strain kgd1, hits give low values) 1; (locus YIR030C, strain dcg1, hits give low values) 1.03; (locus YJL095W, strain BCK1, hits give low values) 1.08; (locus YJL134W, strain LCB3, hits give low values) 1.02; (locus YJL168C, strain set2, hits give low values) 1.01; (locus YJL187C, strain SWE1 (second series), hits give low values) 1.04. The normalized growth was 0.993 (locus YKL009W, strain mrt4, hits give low values); 1 (locus YKL068W, hits give low values); 1.01 (locus YKL085W, strain MDH1 (second series), hits give low values); 1.01 (locus YKL085W, strain MDH1, hits give low values); 1.07 (locus YKR001C, strain vps1, hits give low values); 1.23 (locus YLR039C, strain RIC1, hits give low values). In addition, the normalized growth runs as follows: (locus YLR058C, strain SHM2, hits give low values) 1.03; (locus YLR102C, strain apc9, hits give low values) 0.991; (locus YLR268W, strain sec22, hits give low values) 1.04; (locus YLR330W, strain CHS5, hits give low values) 1.03; (locus YLR342W, strain FKS1 (second series), hits give low values) 1.06; (locus YLR371W, strain rom2, hits give low values) 1.02. For the same compound, the normalized growth by setting is: (locus YLR418C, strain cdc73, hits give low values) 1.15; (locus YML016C, strain PPZ1, hits give low values) 1.02; (locus YML032C, strain rad52, hits give low values) 0.999; (locus YML124C, strain tub3, hits give low values) 1.02; (locus YMR078C, strain ctf18, hits give low values) 1.01; (locus YMR223W, strain ubp8, hits give low values) 1.02. In addition, the normalized growth under setting [6] was 1.24; the normalized growth (locus YNL067W, strain RPL9B, hits give low values) was 1.02; the normalized growth under setting [14] was 1.05; the normalized growth (locus YNL233W, strain BNI4, hits give low values) was 1.08; the normalized growth (locus YNL250W, strain rad50, hits give low values) was 0.995; the normalized growth (locus YNL271C, strain bni1, hits give low values) is 1.01. For the same compound, the normalized growth runs as follows: (locus YNL298W, strain CLA4, hits give low values) 1.01; (locus YNL307C, strain MCK1, hits give low values) 1.01; (locus YNR052C, strain pop2, hits give low values) 1; (locus YOL012C, strain htz1) 1.02; (locus YOL147C, strain pex11, hits give low values) 0.996; (locus YOR061W, strain CKA2, hits give low values) 1.02. In addition, the normalized growth was 1.02 (locus YOR069W, strain VPS5, hits give low values); 1.01 (locus YOR136W, strain idh2, hits give low values); 1 (locus YOR144C, strain elg1, hits give low values); 1.03 (locus YOR184W, strain ser1, hits give low values); 0.992 (locus YOR316C, strain cot1, hits give low values); 0.998 (locus YPR119W, strain clb2, hits give low values). Moreover, the normalized growth reads like this: (locus YPR141C, strain kar3, hits give low values) 1; (locus YPR163C, strain tif3, hits give low values) 1.01; (locus YPR167C, strain met16, hits give low values) 1.02; (strain wtn01, hits give low values) 1.02.
